High-throughput results deposited in PubChem BioAssay by National Center for Advancing Translational Sciences (NCATS).
Sfp PPTase inh – Sfp phosphopantetheinyl transferase inhibition; Q9F4F7; Biochemical Sfp PPTase activity, qHTS; Potency, µM, for the others: largest response in the series, negative = inhibition, actives largely listed as inhibitors; 3.5% of 310,000 active; AID 1490;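 note: the enzyme is Sfp with the accession as filed and its product quenches rhodamine fluorescence; 0% = enzyme reaction without inhibitor and -100% = no enzyme wells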
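Fluorescence-quenching assay with 15 nM Sfp, 5 uM rhodamine-CoA and 12.5 uM BHQ-2-labelled ybbR peptide in pH 7.6 Hepes/MgCl2 buffer. Enzyme was pre-incubated with compound for 15 min at room temperature. Rate was taken from the 30-min fluorescence change (525/598 nm).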
BAZ2B block – blocks human BAZ2B. AlphaScreen BAZ2B-H3K14Ac peptide displacement. Potency, µM (series often up to 114 µM), without a hit: at the top dose activity change, negative = inhibition, actives largely listed as inhibitors. 4.4% of 360,000 active. AID 504333; note: % is set by controls: 0 for no effect and ±100 for the full control effect; nearly all actives have a fitted effect of over 60% in size
Target sequence (Q9UIF8 whole entry, looked up): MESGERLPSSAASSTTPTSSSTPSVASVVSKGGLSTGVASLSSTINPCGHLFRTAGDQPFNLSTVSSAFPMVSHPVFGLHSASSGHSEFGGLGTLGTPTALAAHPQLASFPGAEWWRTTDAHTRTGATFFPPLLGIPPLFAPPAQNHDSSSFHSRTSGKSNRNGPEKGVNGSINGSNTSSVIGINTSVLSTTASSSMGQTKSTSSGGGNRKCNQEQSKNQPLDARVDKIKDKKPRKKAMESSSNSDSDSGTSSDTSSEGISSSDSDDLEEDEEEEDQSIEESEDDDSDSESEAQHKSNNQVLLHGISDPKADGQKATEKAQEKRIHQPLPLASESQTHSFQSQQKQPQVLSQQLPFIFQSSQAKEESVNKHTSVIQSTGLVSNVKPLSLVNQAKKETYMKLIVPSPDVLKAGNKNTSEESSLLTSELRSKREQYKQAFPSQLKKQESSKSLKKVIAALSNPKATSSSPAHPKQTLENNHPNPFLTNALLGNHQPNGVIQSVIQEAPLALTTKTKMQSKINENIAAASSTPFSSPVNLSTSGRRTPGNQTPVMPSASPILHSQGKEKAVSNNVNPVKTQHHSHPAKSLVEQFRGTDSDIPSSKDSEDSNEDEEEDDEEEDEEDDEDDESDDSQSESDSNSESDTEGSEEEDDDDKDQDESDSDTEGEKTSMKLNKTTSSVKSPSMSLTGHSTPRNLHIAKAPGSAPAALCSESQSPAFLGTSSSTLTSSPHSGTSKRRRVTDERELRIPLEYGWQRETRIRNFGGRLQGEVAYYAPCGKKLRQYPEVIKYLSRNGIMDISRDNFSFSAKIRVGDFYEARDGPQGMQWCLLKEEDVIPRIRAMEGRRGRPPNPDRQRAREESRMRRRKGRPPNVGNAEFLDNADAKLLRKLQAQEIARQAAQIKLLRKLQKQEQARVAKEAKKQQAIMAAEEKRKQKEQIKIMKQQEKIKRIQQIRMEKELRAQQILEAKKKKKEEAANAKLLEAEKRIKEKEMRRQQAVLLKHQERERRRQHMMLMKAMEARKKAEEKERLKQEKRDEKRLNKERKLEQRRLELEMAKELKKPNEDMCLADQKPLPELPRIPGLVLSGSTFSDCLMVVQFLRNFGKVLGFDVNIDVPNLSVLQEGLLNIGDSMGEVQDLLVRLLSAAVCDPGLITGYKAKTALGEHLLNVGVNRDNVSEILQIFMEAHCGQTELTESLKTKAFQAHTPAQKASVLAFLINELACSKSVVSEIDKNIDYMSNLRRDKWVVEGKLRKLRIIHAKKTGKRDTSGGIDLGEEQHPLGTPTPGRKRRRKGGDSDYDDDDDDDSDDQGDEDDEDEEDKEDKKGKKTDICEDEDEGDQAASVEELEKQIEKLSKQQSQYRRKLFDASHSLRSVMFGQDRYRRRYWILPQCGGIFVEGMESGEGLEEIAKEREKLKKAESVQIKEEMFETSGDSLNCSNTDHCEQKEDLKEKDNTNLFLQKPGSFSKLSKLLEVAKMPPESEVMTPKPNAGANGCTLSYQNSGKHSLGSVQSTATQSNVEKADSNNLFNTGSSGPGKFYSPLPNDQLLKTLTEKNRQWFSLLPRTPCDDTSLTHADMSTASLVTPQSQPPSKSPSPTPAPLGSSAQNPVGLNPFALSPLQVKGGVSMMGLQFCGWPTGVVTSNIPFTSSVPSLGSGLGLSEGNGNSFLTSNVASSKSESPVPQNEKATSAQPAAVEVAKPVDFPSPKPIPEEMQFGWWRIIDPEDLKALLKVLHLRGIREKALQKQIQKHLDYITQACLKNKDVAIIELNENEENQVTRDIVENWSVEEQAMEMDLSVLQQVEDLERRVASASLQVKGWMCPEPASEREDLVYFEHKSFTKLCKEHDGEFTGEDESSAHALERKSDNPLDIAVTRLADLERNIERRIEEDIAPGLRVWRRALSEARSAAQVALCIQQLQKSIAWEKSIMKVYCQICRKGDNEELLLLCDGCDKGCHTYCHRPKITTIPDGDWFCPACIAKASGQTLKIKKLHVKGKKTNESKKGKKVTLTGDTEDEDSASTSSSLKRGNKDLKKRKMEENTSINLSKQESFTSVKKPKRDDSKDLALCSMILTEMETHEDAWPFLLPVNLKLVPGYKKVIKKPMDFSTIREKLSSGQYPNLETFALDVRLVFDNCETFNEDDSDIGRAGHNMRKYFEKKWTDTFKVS
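Multi-concentration screen (max 110 uM) measuring displacement of acetylated histone H3 peptide from BAZ2B by AlphaScreen, using 50 nM protein, 50 nM peptide and 10 ug/mL streptavidin donor plus Ni-chelate acceptor beads.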
G9a block – blocks human histone lysine methyltransferase G9a; Potency, µM (top dose mostly 102 µM), for inactives: at the top dose activity, negative = inhibition, most hits filed as inhibitors; G9a H3K9 monomethylation, AlphaScreen, 2 h; Q96KQ7; AID 504332; 8.8% of 350,000 active; note: % is set by controls: 0 for no effect and ±100 for the full control effect; nearly all actives have a fitted effect of over 75% in size
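G9a (20 nM) was preincubated 15 min with compound, then reacted 2 h at room temperature with 500 nM biotin-H3K9 peptide and 20 µM SAM. Monomethyl-H3K9 detected by AlphaScreen using anti-H3K9me1 antibody.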
HP1b chromo inh – HP1-beta chromodomain-methylated histone interaction inhibition; AlphaScreen HP1-beta / biotin-H3K9me3 peptide binding; 0.56% of 390,000 active; AID 540317; Potency, µM (highest dose often 114 µM), for the others: at the top dose activity change, negative = inhibition, hits mostly inhibitors; P83916; note: nearly all actives have a fitted effect of over 70% in size
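AlphaScreen: HP1-beta (50 nM) preformed 30 min with biotin-H3(1-18)K9me3 peptide (50 nM) in PBS pH 7.4, 0.01% Tween-20. Compound added for 30 min at RT, then streptavidin donor/nickel chelate acceptor beads (10 ug/mL) for 30 min.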
JMJD2A Tudor inh – inhibitors of human JMJD2A Tudor domain. O75164. AlphaScreen JMJD2A-Tudor / H3K4me3 peptide binding. AID 504339. Potency, µM (series often up to 114 µM), without a hit: at the highest dose activity change, negative = inhibition, usual class: inhibitors. 4.4% of 390,000 active; note: % is set by controls: 0 for no effect and ±100 for the full control effect; nearly all actives have a fitted effect of over 50% in size
Numbers without * were called inactive; u = inconclusive; x = no result given; [ ] = dose if it differs, or a comment. A selection: hits, their analogues and other compounds. The true share with any hit is near 12%. Calls come from the whole dose curve; as a rule, active = well fitted curve in the direction sought with a large enough effect; inconclusive = small, poorly fitted or top-dose-only effect, or another doubt; inactive = no such curve, though single readings can be large; an effect the other way counts as inactive or inconclusive. Potency is the fitted concentration of half-maximal effect.

SMILES	Sfp PPTase inh	BAZ2B block	G9a block	HP1b chromo inh	JMJD2A Tudor inh
COCCN(C(=O)CSc1nnc(C)n1Cc1ccccc1)c1c(N)n(CC(C)C)c(=O)[nH]c1=O	21%	-15%	3%	-3%	79µM*
CCCCn1c2ccccc2c2nnc(SCC(=O)NC3=NN=C(c4ccccc4)CS3)nc21	-4%	-3%	28µM*	x	x
Cc1cc2n(n1)C(c1ccccc1)Nc1ccccc1-2 (configuration not stated)	-1%	-3%	-15%[59 µM]	32%	-19%
CCCS(=O)(=O)N1CCN(Cc2c[nH]c3ccccc23)CC1	-13%	50µM*	25µM*	u	22µM*
COc1ccc(/C=N/n2c(N)nc(-c3ccccc3)c2-c2ccccc2)cc1	-16%	u	-26%[59 µM]	-12%	u
Cc1nnc(C)c2c(C)n(-c3ccccc3N)c(C)c12	56µM*	-38%	-44%	13%	u
C#CCOCCOCCOCCNc1nc(N2CCN(C(=O)CCCCCCCCCCNC(=O)[C@H](CCCCN)n3cc(C[C@@H](C)CC)nn3)CC2)nc(N2CCN(C(=O)CCCCCCCCCCNC(=O)[C@@H]([C@H](C)O)n3cc(C)nn3)CC2)n1	x	50µM*	-4%[2.33 µM]	u	56µM*
CCOc1ccc(NC(=S)N(CCN2CCOCC2)Cc2ccc3c(c2)CCCN3CC)cc1	0%	11µM*	28µM*	u	35µM*
CN(C)/C=N/c1nc(-c2ccc3c(c2)OCO3)cs1	10%	-30%	-17%	4%	-13%
N#C/C(=C/c1ccc(N2CCOCC2)o1)c1nc2ccccc2[nH]1	20µM*	u	8.9µM*	-19%	u
CC(C)CCNC(=O)c1ccc(C2SCC(=O)N2Cc2ccco2)cc1 (configuration not stated)	8.9µM*	9%	u	25%	-9%
COCCNC(=O)c1c[nH]n2c(=O)cc(C3CCN(C(=O)OC(C)(C)C)CC3)nc12	15%	-21%	56µM*	25%	-8%
Cc1ccc2cc(C(=O)O)c(C)nc2c1	-21%	u	50µM*	33%	-7%
Nc1c(C(=O)O)nnn1Cc1ccccc1	-4%	-30%	u	6%	-23%
COCCN(C(=S)Nc1c(C)cccc1C)C(C)c1cccnc1 (configuration not stated)	-6%	-3%	3%[59 µM]	35%	-7%[57.1 µM]
C=C1c2cc(C)ccc2NC(=O)N1c1ccc(C)cc1	13%	-11%	10µM*	29%	0%
O=C(O)c1cc(-c2ccc(N3CCOCC3)cc2)nn1-c1ccc(F)cc1F	13%	4%	45µM*	17%	-14%
Nc1c(C(=O)NCCc2ccccc2)nnn1CC(=O)Nc1ccc(Cl)cc1	x	10%[57.1 µM]	-8%[59 µM]	-7%	-31%
S=c1[nH]c2ccc3ccccc3c2[nH]1	-4%	u	x	25%	-16%
CC(=O)c1c(C)[nH]c(C(=O)CSc2nnc(-c3ccco3)n2Cc2ccccc2)c1C	-21%	50µM*	40µM*	9%	-14%[57.1 µM]
Cc1ccc(C)c(OC(C)C(=O)Nc2nccs2)c1 (configuration not stated)	-2%	0%	x	65%	1%
CCOC(=O)c1cc2c(=O)n3ccccc3nc2n(Cc2ccco2)c1=NC(=O)c1cc(C)cc(C)c1	x	13%	-5%[59 µM]	14%	10%
CCOC(=O)C1CCC(CN(Cc2ccc(OC)cc2)S(=O)(=O)c2ccc(F)c(C(=O)Nc3ccc(C)c(C)c3)c2)CC1 (configuration not stated)	x	-1%	9%[59 µM]	3%	-27%
Nc1ccc(CN2CCCCCC2)cc1	-16%	19%	10%[59 µM]	17%	-28%
O=C(Nc1cc2c3c(c1)CC(=O)N3CCC2)c1ccco1	x	-19%	35µM*	-3%	-15%
SMILES	Sfp PPTase inh	BAZ2B block	G9a block	HP1b chromo inh	JMJD2A Tudor inh
O=S(=O)(Nc1nc2ccccc2nc1N1CCc2ccccc2C1)c1ccc(Cl)cc1	11%	4%	u	64%	3%
Cc1ccc(N=Cc2ccc(N(C)C)cc2)cc1	-2%	-6%	-35%	6%	-14%
CCn1c2ccc(C)cc2c2nnc(SCCN3CCOCC3)nc21	-5%	-9%	45µM*	21%	-11%
Cc1ccc(S(=O)(=O)CC(=O)N(CCCN2CCOCC2)c2nc3c(F)cccc3s2)cc1	x	-7%	u	13%	-8%
NCCCC[C@@H]1NC(=O)c2cc([N+](=O)[O-])cc(I)c2SC[C@@H](C(N)=O)NC(=O)[C@H](CCC(N)=O)NC1=O	9%	u	8.9µM*	27%	u
Oc1ccc(N=Cc2ccc(O)c(O)c2)cc1	45µM*	45µM*	1.3µM*	u	56µM*
COc1ccc(/C=N/n2c(COc3ccccc3)n[nH]c2=S)cc1OC	u	-27%	1.3µM*	u	14µM*
COc1ccc(CC(=O)N/N=C/c2ccc(-c3cccc(C(=O)O)c3)o2)cc1OC	14µM*	-39%	40µM*	10%	-25%
Cc1ccc2sc(C)[n+](CCC(C)S(=O)(=O)[O-])c2c1 (configuration not stated)	40µM*	9%	-7%[59 µM]	55%	-8%
Cc1ccc2cc(C(c3nnnn3Cc3ccccc3)N3CCN(c4ccccc4)CC3)c(=O)[nH]c2c1 (configuration not stated)	u	u	u	-7%	u
COc1ccccc1-c1nccc(NC2CCNCC2)n1	15%	x	-40%[0.501 µM]	x	x
CC(=O)C1=C(O)C(=O)N(c2ccc(S(N)(=O)=O)cc2)C1c1cccc([N+](=O)[O-])c1 (configuration not stated)	-4%	-26%	50µM*	20%	-16%[11.4 µM]
CC(/C=C1\SC(=S)N(C(C(=O)O)c2ccccc2)C1=O)=C\c1ccccc1 (configuration not stated)	-12%	u	x	13%	u
C=CCN=c1scc(-c2ccco2)n1/N=C/c1ccc(O)c(O)c1O	7.1µM*	13µM*	7.9µM*	14µM*	50µM*
COc1ccc(NC(=O)Cc2ccccc2F)cc1S(=O)(=O)N1CCCCC1	x	0%	0.32µM*	43%	1%
Cn1nnnc1Sc1ncnc2scc(I)c12	x	x	x	x	79µM*
CCN(CC)CCNC(=O)Cn1ncc2c([nH]c3ccccc32)c1=O	x	-1%	5%[59 µM]	10%	8%
NC(=O)N[C@H]1NC(=O)NC1=O	5%	x	-1%[21.5 µM]	x	x
OC[C@@H](O)CN1CCN(c2ccccc2)CC1	-4%	x	12%[21.5 µM]	x	x
O=C(COC(=O)c1c(Cl)cccc1Cl)NCC1CCCO1 (configuration not stated)	x	x	x	28%	-9%
CC(=NNc1nc2ccccc2o1)c1cc2ccccc2cn1	x	x	x	-17%	10µM*
O=C(CCC1N=C2c3ccccc3N=C(SCC(=O)Nc3ccccc3F)N2C1=O)NCc1ccco1 (configuration not stated)	x	-15%	10%[59 µM]	19%	-15%
O=C(NCCc1ccc(Cl)cc1)c1ccc2ccccc2n1	-22%	3%	u	101%	u
CCOc1ccc(S(=O)(=O)NCC(c2ccc(N(C)C)cc2)N2CCc3ccccc32)cc1 (configuration not stated)	x	6.3µM*	u	u	13µM*
COc1cc(NC(=O)CN(C)C2CCCCC2)c(C)cc1[N+](=O)[O-]	8%	-11%	-6%	-10%	u
